Screening data as filed in PubChem.
ST2 IL33 inh: blocks human ST2 binding to IL-33. AlphaLISA ST2-Fc/biotin-IL-33 interaction, 1 h. AID 1259354. Q01638. actives 2.3% (n = 78,000). inhibition, % for hits at 17 µM; in the data active = inhibition above about 30%
Target sequence (Q01638 whole entry, looked up): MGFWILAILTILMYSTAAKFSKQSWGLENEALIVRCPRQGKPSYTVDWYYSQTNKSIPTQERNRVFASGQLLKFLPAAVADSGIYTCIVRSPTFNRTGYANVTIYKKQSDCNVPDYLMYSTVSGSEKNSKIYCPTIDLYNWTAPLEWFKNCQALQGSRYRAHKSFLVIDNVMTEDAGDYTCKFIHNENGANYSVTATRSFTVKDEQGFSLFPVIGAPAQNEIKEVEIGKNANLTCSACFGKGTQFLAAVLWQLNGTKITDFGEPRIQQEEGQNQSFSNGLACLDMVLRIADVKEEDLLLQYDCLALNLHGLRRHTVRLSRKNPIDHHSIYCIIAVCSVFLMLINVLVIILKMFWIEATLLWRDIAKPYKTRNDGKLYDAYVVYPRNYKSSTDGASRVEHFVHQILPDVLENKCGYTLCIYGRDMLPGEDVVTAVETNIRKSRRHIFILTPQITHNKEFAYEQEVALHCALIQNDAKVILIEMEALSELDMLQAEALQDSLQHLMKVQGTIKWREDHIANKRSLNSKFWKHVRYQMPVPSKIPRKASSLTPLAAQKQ
* marks the source's active call; other numbers are inactive results; i = inactive. The sample as a whole holds a higher share of hits than the screen did.

SMILES	ST2 IL33 inh
NC(=O)Cn1c(=O)n(CCCC(=O)NCc2ccco2)c(=O)c2sccc21	i
CCCCNC(=O)c1ccc(Cn2c(=O)[nH]c3cc(OC)c(OC)cc3c2=O)cc1	i
Cc1cccc(C2=N/C(=C\c3sccc3C)C(=O)O2)c1	37%*
C=CCN(c1ccccc1)S(=O)(=O)c1cccc2cccnc12	i
CC(C)c1ccc(S(=O)(=O)N=C2C=CC(=O)c3ccccc32)cc1	45%*
Clc1ccc(OC2=C(c3ccccc3)N3CCN=C3S2)cc1	45%*
Cc1ccc(C(=O)CN2C3=NCCCN3c3ccccc32)cc1	i
CC(=O)N1c2c(cc(Br)cc2S(=O)(=O)Nc2cc(Cl)ccc2C)CC1C (stereo not given)	i
Nc1c(C(=O)Nc2cccc(C(F)(F)F)c2)sc2nc3c(cc12)CCCCC3	42%*
COc1ccc2cc3cc(C(=O)NC(C)C)oc3nc2c1	i
O=[N+]([O-])c1ccccc1C=Nc1ccc2nc(-c3ccccc3)[nH]c2c1	i
CC(=O)N1N=C(c2ccc(Cl)cc2)OC1(C)C	i
O=[N+]([O-])c1ccc(O)c(C=Nc2ccc3oc(Cc4ccccc4)nc3c2)c1	48%*
OCc1ccccc1-c1cccc2cnccc12	i
CCN(CC)c1ccc(NC(=O)CCN2C(=O)c3ccccc3C2=O)cc1	i
C=CCN(Cc1ccccc1OC)C(=O)c1cnc(N2CCN(C)CC2)nc1C	i
CCOC(=O)C1(CCOc2ccccc2)CCN(Cc2cccc(C)n2)CC1	83%*
CC(=O)c1cccc(NC(=O)C(Cc2ccccc2)N2C(=O)c3ccccc3C2=O)c1 (stereo not given)	i
COc1cc([N+](=O)[O-])cc(C=Nc2ccc3oc(-c4ccccc4C)nc3c2)c1O	i
O=C(NC[C@H]1O[C@@H](CC(=O)N2CCN(c3ccccn3)CC2)[C@H](O)[C@@H]1O)Nc1cccc(F)c1	i
Cc1[nH]n(-c2ccccc2)c(=O)c1C=Nc1ccc([N+](=O)[O-])cc1Cl	i
O=C(CNS(=O)(=O)c1ccc(Br)s1)N1CCCC1	i
COc1ccccc1N/C=C(\C#N)c1nc(-c2ccc3c(c2)OCO3)cs1	41%*
COc1ccccc1NC1=CC(=NS(=O)(=O)c2ccccc2)c2ccccc2C1=O	95%*
COc1cc(OC)c(OC)cc1CN1CCN(c2ccccn2)CC1	i
SMILES	ST2 IL33 inh
O=C(CSc1nc2ccccc2s1)Nc1ccccc1	i
COc1cccc(N2C(=O)CC(Nc3ccc(N4CCOCC4)cc3)C2=O)c1 (stereo not given)	47%*
COC(=O)C1=C(NC(=O)c2cccc3ccccc23)CCS1	44%*
O=C(O)/C=C1\NC(=O)c2ccccc21	i
CN(Cc1ccncn1)C(=O)c1cn(Cc2ccc(Cl)cc2)nn1	i
COc1ccc(/C=C2\N=C(c3ccc(C)c([N+](=O)[O-])c3)OC2=O)cc1	i
Cc1ccc(-c2nc3ccc(NCc4cccs4)cc3o2)cc1	i
CCCOc1ccc(C(=O)Nc2cc(-c3nc4ncccc4o3)ccc2C)cc1	i
COc1ccc(NC(=O)Cn2cnc3sc4c(c3c2=O)CCCC4)cc1OC	i
N#CC1=C(N)Oc2n[nH]c(-c3ccccc3)c2C1c1ccc([N+](=O)[O-])cc1Cl (stereo not given)	i
CNCCC=C1c2ccccc2CCc2ccccc21	i
COc1ccc(NC(=O)Cc2cn(C)c3ccccc23)c(OC)c1	i
CCN(CC)CCNC(=O)CN1C(=O)/C(=C\c2ccc(Cl)cc2)Sc2ccccc21	33%*
C=CCOc1nc2c(c(=O)n(C)c(=O)n2C)n1C	i
CN(C(=O)CCN1CCCCCC1=O)C1CCCN(C2Cc3ccccc3C2)C1 (stereo not given)	i
COc1ccc([N+](=O)[O-])cc1-n1cccc1	39%*
CC(=O)c1ccc(Oc2ccc(N)cc2)cc1	i
O=C(NCc1ccc(F)cc1)c1cc(-c2ccc(Cl)cc2)on1	i
c1ccc(CN2CCN(Cc3cccs3)CC2)cc1	i
CCn1c(C(C)NC(C)=O)nc2ccccc21 (stereo not given)	i
CC(=O)Nc1cccc(NS(=O)(=O)c2ccc(C)cc2)c1	i
CCc1ccc(CN2CCCC(CO)C2)cc1 (stereo not given)	i
Cc1ccc(Nc2cc(C)nc(Nc3ccc(NC(=O)CC4CCCC4)cc3)n2)cc1	31%*
COc1ccc(-n2c(=O)[nH]cc(C(=O)Nc3ccc4c(c3)OCCO4)c2=O)cc1	i
CCOc1ccc2c(=O)c(-c3ccc(F)cc3)c(C)oc2c1	i
SMILES	ST2 IL33 inh
C(=C\c1ccccn1)/c1cccc(-n2cnnc2)c1	i
CCOc1ccc(C2C(C(=O)OC3CCCCC3)=C(C)Nc3nnnn32)cc1OC (stereo not given)	i
CC1=C[C@@H](CNS(=O)(=O)c2cccc(C#N)c2)[C@H](C(C)C)C[C@H]1CC(=O)Nc1ccccn1	i
Cc1ccc2cc3cc(C(=O)NC(C)C)sc3nc2c1	i
CSc1ccc(C2Nc3ccccc3C(=O)N2c2ccc(C)cc2)cc1 (stereo not given)	i
COc1cccc2c1OCCCN(C(=O)c1cn(C/C=C/c3ccccc3)nn1)C2	i
CCCCNC(=O)c1sc2ccccc2c1Cl	i
CSc1nc(-c2ccccc2)cc(-c2cccs2)c1C#N	i
Nc1ccc2c(c1)OC1(CCCCC1)O2	37%*
Cc1ccccc1OCCCN(C)c1nc(-c2cccnc2)nc2c1CNC2	i
O=C(CCc1nc2ccccc2s1)NC1CCCN(C2Cc3ccccc3C2)C1 (stereo not given)	i
O=C(NCc1ccccc1)Nc1ccc(Cl)cc1	30%*
O=C(CCCn1c(=O)c2sccc2n(Cc2ccc(Cl)cc2)c1=O)NCc1ccco1	i
COc1ccccc1OCc1nc(C#N)c(NCc2cccnc2)o1	i
Cc1ccc(CN2CCSc3ccc(C(=O)NCc4cccnc4)cc32)cc1	i
COc1ccc(-c2nnc(-c3ccc(OC)cc3)o2)cc1	i
O=C(NCc1ccc(F)cc1)c1coc(=O)c2ccccc12	i
OCc1ccnc(-c2cccc(C(F)(F)F)c2)c1	i
O=C(CCOc1ccccc1)Nc1nc2c(s1)CCc1ccccc1-2	i
O=C1NC(=O)/C(=C\c2ccc(-c3ccc(Cl)c([N+](=O)[O-])c3)o2)S1	69%*
CC1=NN(c2ccc(Cl)c(C(=O)O)c2)C(=O)/C1=C\c1ccc(OCc2ccccc2)cc1	i
COCCNc1nc2c(c(=O)n(C)c(=O)n2C)n1Cc1cccc(Br)c1	i
COc1ccc(NC2=CC(=NS(=O)(=O)c3ccc(C)cc3)c3ccccc3C2=O)cc1	92%*
Cc1cccc(-c2noc([C@@H]3Cc4nc[nH]c4CN3C(=O)NC3CCCCC3)n2)c1	i
CCCCOc1ccc(CNC(=O)CN2C(=O)c3cccnc3Sc3ccccc32)cc1	i
Cc1c(C(=O)NC2CCCCCC2)cccc1[N+](=O)[O-]	i
Clc1cc(Cl)cc(-c2ncccn2)c1	i
Cc1ccc(-n2nc3c(c2NC(=O)c2ccco2)CS(=O)C3)cc1 (stereo not given)	i
CCCCOc1ccc(C2C(C(=O)Nc3ccccc3OC)=C(C)Nc3nnnn32)cc1 (stereo not given)	i
